Each structure is given as a SMILES string. Active and inactive are the calls of the source. Calls follow the shape of the full dose curve.
% is scaled to controls: 0 for no effect and ±100 for the full control effect; potency is read from the fitted curve at half-maximal effect.

A short description of the experiment: G protein-coupled receptor (GPCR) small molecule agonists, calcium flux assay: HEK293 wild type cell line counter screen (AID 1920065). As to conditions: HEK293 WT calcium flux, fluorescence, agonist mode; series mostly up to 57.6 µM; activation: at the top concentration. An excerpt:
U.S. Tox21 Program National Center for Advancing Translational Sciences [NCATS] Division of Preclinical Innovation [DPI] U.S. Environmental Protection Agency [EPA] National Institutes of Environmental Health Sciences [NIEHS] National Toxicology Program [NTP] U.S. Food and Drug Administration [FDA] Assay overview: The increased intracellular calcium release that occurred upon G protein-coupled receptor (GPCR) activation led to the frequent use of calcium flux assays to detect GPCR activation. For the purpose of studying and screening compounds that may activate GPCR, receptor-overexpressing models were typically generated using Hek293 wild-type (WT) cells. In order to eliminate the compounds that may have induced calcium release for non-specific activation, a counter-assay utilizing calcium flux on Hek293 WT cells was performed. The data were formulated in order to serve as a control for any calcium flux detection utilizing Hek293 cells with either GPCR overexpression or gene modification. The procurement of Hek293 WT cells from ATCC. Fluorescence intensity can be utilized to determine the activation of the compound in a calcium flux assay. As a counter control, this cell line was utilized to screen the Tox21 10K compound library.
Assay Protocol Summary: Hek293 cells were dispensed at 1500cells/4uL/well in 1536-well black wall/clear bottom plates using a multidrop dispenser. After the assay plates were incubated at a 37 C/5% CO2 incubator for 18 hours, 4 uL of Calcium Dye Solution was added to each well. The plates were incubated at 37 C for 1 hour. For agonist mode, 23 nL of compounds dissolved in DMSO, positive control (ATP) or DMSO only was transferred to the assay plate by a pin tool station. The fluorescence intensity in the plates was measured using FDSS 7000EX kinetic plate reader with a filter set of Ex/Em=480/540 for 3 min at 1 sec intervals. Each test compound was measured at 15 concentrations and in triplicates.
A general note: Calcium flux is commonly read through the fluorescence of an indicator in the cells.
Regarding `CCCN(CCC)CCc1c[nH]c2ccccc12`, the “activation” value was -0.521% (inactive).

Take `CCCCC/C=C\C/C=C\C/C=C\C/C=C\CCCC(=O)NCC(=O)O`: the “activation” value was 1.39% [at 26.5 µM] (inactive).

With `Brc1ccccc1`, the “activation” value is -0.213% (inactive).

On to `O=C(O)C(F)(F)C(F)(F)C(F)(F)C(F)(F)C(F)(F)C(F)(F)C(F)(F)C(F)(F)C(F)(F)F`, for which the “activation” value was 0.141% (inactive).

Take `Clc1ccc(C2(Cn3cncn3)CC(Br)CO2)c(Cl)c1` (stereo not given): the “activation” value was 0.677% (inactive).

As to `NNC(=O)c1cccnc1`, the “activation” value was -0.279% (inactive).

As for `CN(C)C1CSSSC1`, the “activation” value is 0.0035% (inactive).

`COC(=O)C(C)N(C(=O)Cc1ccccc1)c1c(C)cccc1C` (stereo not given): the “activation” value is -0.155% (inactive).

For the compound `CCOC(=O)COc1ccc(Cl)cc1Cl`, the “activation” value was -0.645% (inactive).

As for `N#CCCl`, the “activation” value is 0.377% (inactive).

For the compound `CC(C)C(Nc1ccc(C(F)(F)F)cc1Cl)C(=O)OC(C#N)c1cccc(Oc2ccccc2)c1` (stereo not given), the “activation” value is -0.098% (inactive).

Turning to `CCCCCCC(=O)CCCCCC/C=C/C[C@@H](O)[C@H](O)[C@@](N)(CO)C(=O)O`, the activation is 0.714% [at 11.8 µM] (inactive).

On to `CN/C(=N\[N+](=O)[O-])NCc1cnc(Cl)s1`, for which the “activation” value was 0.961% (inactive).

With `CCNS(=O)(=O)C(F)(F)C(F)(F)C(F)(F)C(F)(F)C(F)(F)C(F)(F)C(F)(F)C(F)(F)F`, the “activation” value was -1.9% (inactive).

On to `OCC(c1ccc(Cl)cc1)c1ccc(Cl)cc1`, for which the “activation” value was -0.245% (inactive).

As to `CCS(=O)(=O)CCSP(=O)(OC)OC`, the “activation” value was 0.311% (inactive).

On to `O=C(NC(=O)c1c(F)cccc1F)Nc1ccc(Oc2ccc(C(F)(F)F)cc2Cl)cc1F`, for which the “activation” value is 2.34% (inactive).

On to `CCOC(=O)c1cn2nc(OP(=S)(OCC)OCC)cc2nc1C`, for which the “activation” value is -2.07% (inactive).

On to `CC(C)(C#N)C(C)(C)C#N`, for which the “activation” value is 0.165% (inactive).

Take `O=[N+]([O-])c1cccc2cccc([N+](=O)[O-])c12`: the “activation” value is 0.611% (inactive).

In the case of `Fc1ccc(Oc2ccnc3cc(Cl)cc(Cl)c23)cc1`, the “activation” value is -0.0043% (inactive).

Take `CC(Oc1cccc(Cl)c1)C(=O)O` (stereo not given): the “activation” value was -0.867% (inactive).

`OC(c1ccc(Cl)cc1)(c1ccc(Cl)cc1)C(Cl)(Cl)Cl`: the “activation” value is -0.939% (inactive).

Take `ClC1=C(Cl)C2(Cl)C(CBr)CC1(Cl)C2(Cl)Cl` (stereo not given): the Potency result was “inactive”.

Consider `CCOP(=S)(OCC)SC(CCl)N1C(=O)c2ccccc2C1=O` (stereo not given), for which the “activation” value is -1.35% (inactive).

As for `C=CCC1=C(C)C(OC(=O)C2C(C=C(C)C)C2(C)C)CC1=O` (stereo not given), the “activation” value is -2.55% (inactive).

For the compound `CC(=O)C(Cl)(Cl)Cl`, the “activation” value is 19.5% (inactive).

Regarding `CCOCCOC(C)=O`, the “activation” value is -1.3% (inactive).

For `CC(=O)C(Cl)C(=O)N(C)C` (stereo not given), the “activation” value is -0.0274% (inactive).

As to `O=c1c(C2CC(c3ccc(-c4ccc(Br)cc4)cc3)Cc3ccccc32)c(O)sc2ccccc12` (stereo not given), the “activation” value is 0.0488% [at 26.5 µM] (inactive).

Regarding `CCC1COC(Cn2cncn2)(c2ccc(Cl)cc2Cl)O1` (stereo not given), the “activation” value is 0.302% (inactive).

Consider `CCCN(CCC)C(=O)Cc1c(-c2ccc(Cl)cc2)nc2ccc(Cl)cn12`, for which the “activation” value is -0.276% [at 26.5 µM] (inactive).

`CCOC(=O)C1(c2ccccc2)CCN(CCc2ccc(N)cc2)CC1`: the “activation” value was 0.983% [at 26.5 µM] (inactive).

For `CCOP(=S)(OCC)SCSP(=S)(OCC)OCC`, the “activation” value was 0.164% (inactive).

Turning to `O=C(N[C@H]1CN2CCC1CC2)c1ccc2c(c1)OCCO2`, the “activation” value was 1.14% (inactive).

In the case of `CCC(=O)c1ccc(Cl)cc1`, the “activation” value is 0.614% (inactive).

Turning to `O=C1NCN(c2ccccc2)C12CCN(CCCOc1ccc(F)cc1)CC2`, the Potency is 10.7 µM (active).

Take `O=C(Nc1ccc2[nH]ccc2c1)c1cc2cc(F)ccc2n1Cc1cccc(F)c1`: the “activation” value was 0.468% (inactive).

As to `C#CC1(O)CCCCC1`, the “activation” value is -0.091% (inactive).

Regarding `CCN(CCO)CCn1c(Cc2ccccc2)nc2c1c(=O)n(C)c(=O)n2C`, the “activation” value was -0.322% [at 26.5 µM] (inactive).

The record behind these values is PubChem BioAssay (Tox21).
